Bioassay records: PubChem BioAssay, Broad Institute
T cruzi growth-1 – T. cruzi intracellular proliferation inhibitors, primary screen, cell-based, beta-gal Tulahuen parasites, NIH3T3 host, luminescence; inhibition, % at 8.34 µM; AID 624255, 2012; 77,000 compounds, 5.9% hits; T. cruzi beta-gal in NIH3T3, GalScreen luminescence, 90 h;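 active means mean inhibition above about 93%, with at least 55% of replicates each passing it, limit read from the data, passing the limit was not always enough; inconclusive means only one of those two conditions holds; inactive means neither condition holds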
C diff HTS – C. difficile growth inhibitors, primary screen, HTS. AID 1259249, 2017. Clostridium difficile clinical isolate growth, OD600, 24 h; hits give low values. 86,000 compounds, 0.25% hits. growth activity, negative = inhibition, % at 16 µg/mL (by protocol);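 active means mean growth activity at or below -80% and every replicate also at or below -80%; inconclusive means mean at or below -80% but some replicate above -80%; inactive means mean growth activity above -80%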
Pf Dd2 inh – P. falciparum Dd2 growth inhibitors, primary screen, SYBR Green fluorescence, single dose replicates; 72 h; hits give low values; activity change, % at 10 µM; 94,000 compounds, 2.3% hits; in the data active means activity change below about -80%; inconclusive means no clear call, values can overlap the other calls
T cruzi growth-2 – T. cruzi intracellular proliferation inhibitors, confirmation, cell-based, NIH3T3 host, beta-gal parasite, luminescence, cherry-pick | shares compounds with T cruzi growth-1 | T. cruzi beta-gal in NIH3T3, GalScreen luminescence, 90 h | inhibition, % at 8.35 µM | 5,600 compounds, 72% hits;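 active means mean replicate inhibition above about 95% and at least 55% of replicates individually reaching it, limit read from the data; inconclusive means only one of the two criteria is met; inactive means neither criterion is met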
T cruzi growth-3 – inhibitors of intracellular T. cruzi replication, confirmation, NIH3T3 host cells, beta-gal parasites, cherry-pick, set 2; inhibition, % at 2.09 µM; 5,600 compounds, 21% hits; T. cruzi beta-gal in NIH3T3, GalScreen luminescence, 90 h; shares compounds with T cruzi growth-1;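 active means mean inhibition above about 95%, with at least 55% of replicates also reaching it, limit read from the data; inconclusive means meets just one of the two conditions; inactive means meets neither condition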
NIH3T3 tox – cytotoxicity in mouse NIH/3T3 fibroblasts, confirmation, cytotoxicity control for T. cruzi proliferation inhibitor project, cell-based, cherry-pick, single point; shares compounds with T cruzi growth-1; NIH/3T3 viability, CellTiter-Glo ATP luminescence, 90 h; cytotoxicity (signal decrease), % at 8.35 µM; 5,600 compounds, 14% hits; AID 651742, 2012;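 active means mean signal decrease across replicates above about 35% based on untreated-well scatter, with enough replicates individually passing, limit read from the data; inconclusive means no rule stated though some were filed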
NIH3T3 tox 2 – NIH/3T3 fibroblast cytotoxicity, confirmation, cytotoxicity control, cell-based, cherry-pick, single point, set 2 | shares compounds with T cruzi growth-1 | NIH/3T3 viability, CellTiter-Glo ATP luminescence, 90 h | 5,600 compounds, 56% hits | inhibition, % at 24.9 µM;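 active means mean loss of cell viability signal at or above a set limit, and enough replicates individually reaching it; inconclusive means meets only the mean limit or only the replicate share; inactive means meets neither condition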
Large screens that a line does not name were inactive (follow-up assays come after a bar, where shown). Sampled rows, rich in hits. Any-hit rate of the full collection: about 6.7%.

Cc1ccc(S(=O)(=O)Nc2ccc3c(c2)C(=O)N([C@H](C)CO)C[C@H](C)[C@H](CN(C)C(=O)Nc2cccc4ccccc24)OCCCC[C@@H](C)O3)cc1	none
C[C@@H]1CCCCO[C@H](CN(C)C(=O)C2CCCCC2)[C@@H](C)CN([C@@H](C)CO)C(=O)c2cc(NC(=O)Nc3cccc4ccccc34)ccc2O1	T cruzi growth-1 inconclusive, Pf Dd2 inh -92 | T cruzi growth-2 103 | T cruzi growth-3 102 | NIH3T3 tox inactive | NIH3T3 tox 2 inactive
CCNC(=O)[C@H]1[C@H](CO)[C@H]2Cn3c(cccc3=O)[C@H]2N1CC1CCCCC1	T cruzi growth-1 active (no result: C diff HTS, Pf Dd2 inh) | T cruzi growth-2 inactive | T cruzi growth-3 inactive | NIH3T3 tox inactive | NIH3T3 tox 2 inactive
O=S(=O)(NC[C@@H]1N[C@@H](CO)[C@H]1c1ccccc1)c1ccccc1	T cruzi growth-1 104.4 | T cruzi growth-2 inactive | T cruzi growth-3 inactive | NIH3T3 tox inactive | NIH3T3 tox 2 inactive
C[C@@H]1CCCCO[C@H](CN(C)Cc2ccc3c(c2)OCO3)[C@@H](C)CN([C@H](C)CO)C(=O)c2cc(NC(=O)Nc3ccc(F)cc3)ccc2O1	T cruzi growth-1 98 | T cruzi growth-2 112 | T cruzi growth-3 inactive | NIH3T3 tox inactive | NIH3T3 tox 2 inactive
COc1ccc(NC(=O)Nc2ccc3c(c2)C(=O)N([C@H](C)CO)C[C@H](C)[C@H](CN(C)C(=O)Nc2ccc(C(F)(F)F)cc2)OCCCC[C@@H](C)O3)cc1	none (no result: T cruzi growth-1)
C[C@@H]1CN([C@@H](C)CO)C(=O)c2cc(NS(=O)(=O)c3ccc(Cl)cc3)ccc2O[C@@H](C)CCCCO[C@H]1CN(C)S(=O)(=O)c1ccc(F)cc1	T cruzi growth-1 105 | T cruzi growth-2 104 | T cruzi growth-3 inactive | NIH3T3 tox inactive | NIH3T3 tox 2 inactive
COc1cccc(-c2ccc([C@@H]3[C@H](CO)N4CCCCN(Cc5cncnc5)C[C@@H]34)cc2)c1	none
C[C@@H](NC(=O)[C@H]1[C@H](CO)[C@H]2Cn3c(cccc3=O)[C@@H]1N2C(=O)C1CC1)c1ccccc1	T cruzi growth-1 103 | T cruzi growth-2 inactive | T cruzi growth-3 inactive | NIH3T3 tox inactive | NIH3T3 tox 2 inactive
C[C@@H]1CCCCO[C@@H](CN(C)Cc2ccc(C(F)(F)F)cc2)[C@@H](C)CN([C@@H](C)CO)C(=O)c2cc(NC(=O)Nc3ccc(C(F)(F)F)cc3)ccc2O1	none
COc1cccc(S(=O)(=O)N(C)C[C@@H]2Oc3ncc(C#CC(C)C)cc3C(=O)N([C@@H](C)CO)C[C@H]2C)c1	none
COc1ccc(NC(=O)N(C)C[C@H]2OCCCC[C@@H](C)Oc3ccc(NC(=O)Nc4ccc(F)cc4)cc3C(=O)N([C@H](C)CO)C[C@H]2C)cc1	T cruzi growth-1 100, Pf Dd2 inh inconclusive | T cruzi growth-2 112 | T cruzi growth-3 inactive | NIH3T3 tox inactive | NIH3T3 tox 2 inactive
N#Cc1ccc(-c2ccc([C@H]3[C@@H](CO)N4CCCCN(C(=O)Nc5ccc(F)cc5)C[C@@H]34)cc2)cc1	T cruzi growth-1 99.5 | T cruzi growth-2 111.5 | T cruzi growth-3 inactive | NIH3T3 tox inactive | NIH3T3 tox 2 inactive
COc1ccc(S(=O)(=O)N2CC3(CN(Cc4ccncc4)[C@@H](CO)c4[nH]c5cc(OC)ccc5c43)C2)cc1	none (no result: T cruzi growth-1, C diff HTS)
COc1ccc(CN(C)C[C@@H]2Oc3ccc(NC(=O)Nc4ccc(C(F)(F)F)cc4)cc3C(=O)N([C@@H](C)CO)C[C@H]2C)cc1	none
COc1ccc2c3c(n(C)c2c1)[C@@H](CO)N(C(=O)c1ccc(F)cc1)CC31CN(C)C1	none (no result: T cruzi growth-1)
CCNC(=O)C[C@H]1CC[C@H]2[C@@H](COC[C@@H](O)CN2C(=O)C2CC2)O1	none
C[C@H](CO)N1C[C@H](C)[C@@H](CN(C)C(=O)NC2CCCC2)Oc2cc(C#Cc3ccc(F)cc3)ccc2S1(=O)=O	none
O=C(N[C@H]1CC[C@H](CCn2cc(C3(O)CCCC3)nn2)O[C@@H]1CO)C1CC1	none (no result: T cruzi growth-1)
Cc1cccc(S(=O)(=O)N(C)C[C@@H]2OCc3ccccc3-c3c(n(C)c4ccccc34)C(=O)N([C@@H](C)CO)C[C@@H]2C)c1	T cruzi growth-1 100.3, Pf Dd2 inh -85.9 (no result: C diff HTS) | T cruzi growth-2 102.8 | T cruzi growth-3 inactive | NIH3T3 tox inactive | NIH3T3 tox 2 80.4
Cc1ccc(S(=O)(=O)N2CC[C@H]3[C@@H](CO)N(C)c4ccc(-c5ccccc5F)cc4[C@H]32)cc1	none
CN(C)C(=O)C[C@H]1CC[C@@H](NC(=O)NC2CCCCC2)[C@H](CO)O1	none (no result: T cruzi growth-1)
CC(C)NC(=O)Nc1ccc2c(c1)C(=O)N([C@@H](C)CO)C[C@@H](C)[C@@H](CN(C)C(=O)Nc1ccccc1)OCCCC[C@H](C)O2	none
Cc1noc(C)c1S(=O)(=O)Nc1ccc2c(c1)C(=O)N([C@@H](C)CO)C[C@@H](C)[C@@H](CN(C)Cc1ccc(C(=O)Nc3ccccc3N)cc1)O2	T cruzi growth-1 inconclusive (no result: C diff HTS) | T cruzi growth-2 100.4 | T cruzi growth-3 inactive | NIH3T3 tox inactive | NIH3T3 tox 2 33.0
N#C[C@H]1[C@H](c2ccc(C3=CCCC3)cc2)[C@@H](CO)N1c1nc(-c2ccccc2)cs1	none
OC[C@@H]1[C@H](c2ccc(-c3ccccc3F)cc2)[C@H]2CN(Cc3ccncc3)CCCCN12	T cruzi growth-1 107 | T cruzi growth-2 inactive | T cruzi growth-3 inactive | NIH3T3 tox 46 | NIH3T3 tox 2 103
COc1cccc(-c2ccc3c(c2)[C@@H]2[C@@H](CCN2S(=O)(=O)c2ccccc2C)[C@@H](CO)N3)c1	none
C[C@H]1CN([C@@H](C)CO)C(=O)c2cc(C#CCc3ccccc3)cnc2O[C@@H]1CN(C)C(=O)C1CCOCC1	none (no result: T cruzi growth-1)
N#C[C@H]1[C@H](c2ccccc2)[C@@H](CO)N1S(=O)(=O)c1cccc(F)c1	none
CN1c2ccc(-c3ccccc3F)cc2[C@H]2[C@H](CCN2S(=O)(=O)c2ccccc2F)[C@@H]1CO	none
C[C@H](CO)N1C[C@H](C)[C@@H](CN(C)Cc2ccncc2)OCc2ccccc2-c2ccccc2C1=O	T cruzi growth-1 inconclusive | T cruzi growth-2 inactive | T cruzi growth-3 inactive | NIH3T3 tox inactive | NIH3T3 tox 2 inactive
COc1cccc(S(=O)(=O)N(C)C[C@@H]2OCc3cn(nn3)CCCC(=O)N([C@@H](C)CO)C[C@@H]2C)c1	none
COc1cccc(S(=O)(=O)N(C)C[C@H]2Oc3ncc(C#CCC(C)C)cc3C(=O)N([C@@H](C)CO)C[C@@H]2C)c1	T cruzi growth-1 inconclusive | T cruzi growth-2 111 | T cruzi growth-3 inactive | NIH3T3 tox inactive | NIH3T3 tox 2 73
